HT1080-NT tox: qHTS for induction of synthetic lethality in tumor cells producing 2HG: qHTS for the HT-1080-NT fibrosarcoma cell line. HT-1080-NT fibrosarcoma viability, CellTiter-Glo ATP luminescence, 48 h. Potency, µM (doses to about 46.1 µM), most hits filed as cytotoxic. hit rate 1.6% among 360,000. AID 686970, 2013;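 also: NT is the 2HG producing partner of a matched IDH1 knockdown line; nearly all actives have a fitted effect of over 55% in size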
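HT-1080-NT fibrosarcoma cells (2HG-overproducing), 750 cells/well in RPMI with 5% FBS, dosed after 2 h and incubated 48 h at 37C. CellTiter-Glo luminescence normalized to DMSO and no-cell wells; concentration-response curves fitted and classed.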
IL1B secr inh: qHTS for Inhibitors of Inflammasome Signaling: IL-1-beta AlphaLISA Primary Screen | hit rate 4.7% among 360,000 | activity change, % at 57.5 µM | THP-1 LPS/ATP IL-1B secretion, AlphaLISA, 16 h; stronger effect = lower value; in the data active = activity change below about -50%; inconclusive = mostly about -30% to -49%
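THP-1 cells pretreated 1 hr with compounds (up to 57.5 uM final), then stimulated with LPS (250 ng/mL final) plus ATP (1.25 mM final); secreted IL-1B measured by AlphaLISA after 16 hr, decreased signal indicating inhibition.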
DT40 TDP1 no CPT: qHTS for Inhibitors of human tyrosyl-DNA phosphodiesterase 1 (TDP1): qHTS in cells in absence of CPT. AID 686978, 2013. Potency, µM (doses to about 46.2 µM), hits mostly inhibitors. hit rate 15% among 420,000. DT40 Tdp1-/- hTDP1 cells, no CPT, ATP luminescence, 48 h; also: nearly all actives have a fitted effect of over 55% in size
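Stably hTDP1-transfected Tdp1-null chicken DT40 cells were treated with library compounds minus camptothecin and grown for at least 48 hr at 37 °C, after which cellular ATP was quantified by luminescence.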
HT1080 IDH1KD tx: qHTS for induction of synthetic lethality in tumor cells producing 2HG: qHTS for the HT-1080-IDH1KD cell line; HT-1080 IDH1 knockdown viability, ATP luminescence, 48 h; Potency, µM (titrated, usually from 46.1 µM), actives largely listed as cytotoxic; hit rate 2% among 360,000; AID 686971, 2013
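% activity derives from luminescence (CellTiter-Glo), normalised to DMSO and no-cell wells. HT-1080-IDH1KD cells, 750/well, had 48 h compound exposure at 37 °C.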
DT40 TDP1 CPT: qHTS for Inhibitors of human tyrosyl-DNA phosphodiesterase 1 (TDP1): qHTS in cells in presence of CPT | chicken DT40 Tdp1-/-;hTDP1 cells + 20 nM CPT, ATP luminescence, 48 h | Potency, µM (titrated, usually from 46.2 µM), most hits filed as inhibitors | hit rate 12% among 420,000; also: nearly all actives have a fitted effect of over 55% in size
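Chicken DT40 Tdp1-/- cells stably complemented with human TDP1 were seeded at 400 cells/well in medium containing 20 nM camptothecin, exposed to pin-transferred compounds, and grown at 37 °C for at least 48 hr. Viability was read as ATP luminescence.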
uPA surface inh: qHTS for Inhibitors of Cell Surface uPA Generation; Potency, µM (highest dose often 38.3 µM), actives largely listed as inhibitors; cell surface uPA generation assay, qHTS; hit rate 0.31% among 330,000; active = well fitted inhibition curve with a large enough effect; inconclusive = small, poorly fitted or top-dose-only effect; inactive = no such curve, though single readings can be large or run the other way; tested in mouse RAW 264.7 cells; also: nearly all actives have a fitted effect of over 55% in size
A number is an active result; 0 = inactive; ? = inconclusive; - = no result given; [ ] = dose if it differs, or a comment. A selection: hits, their analogues and other compounds. The true share with any hit is near 19%. Unless noted, calls follow the shape of the dose curve; as a rule, active = well fitted curve in the direction sought with a large enough effect; inconclusive = small, poorly fitted or top-dose-only effect, or another doubt; inactive = no such curve, though single readings can be large; an effect the other way counts as inactive or inconclusive.

SMILES	HT1080-NT tox	IL1B secr inh	DT40 TDP1 no CPT	HT1080 IDH1KD tx	DT40 TDP1 CPT	uPA surface inh
COc1cc(/C=N/NC(=O)c2ccncc2)ccc1OC(=O)c1cc(OC)c(OC)c(OC)c1	0	0	0	0	0	0
Cc1ccnc(OC(C(=O)O)C(OCc2ccccc2)(c2ccc(F)cc2)c2ccc(F)cc2)n1 (centres undefined)	0	0	0	0	0	0
Cc1ccc(O)c(C2=NCCNC(C(F)(F)F)=C2)c1	0	0	0	0	0	0
CC1(C(=O)NS(=O)(=O)c2cccc(F)c2)CCN1C(=O)c1ccccc1 (centres undefined)	0	0	0	0	0	-
O=C(Cn1c(=O)c2cccn2c2ccc(F)cc21)NCc1cccc(Cl)c1	-	-	?	-	0	-
O=C(CC12CC3CC(CC(C3)C1)C2)NC(=S)N1CCCCC1	0	0	?	0	0	0
CCCCNC(=O)CSc1nc2ccc(Nc3nc(N4CCOCC4)nc(N4CCOCC4)n3)cc2s1	0	0	9.2µM	0	18µM	0
Cn1c(=O)cc(SCC(=O)NCc2ccc(F)cc2)c2ccc(Cl)cc21	-	-	3.3µM	-	2.6µM	-
CCN(c1ccc(OC)cc1)S(=O)(=O)c1ccc2c(c1)CC(C)N2C(=O)C1CC1 (centres undefined)	0	?	18µM	0	21µM	0
CCCC(=O)c1ccc(N2CCN(C(=O)c3ccccc3)CC2)c(F)c1	0	0	?	0	?	0
CC(=O)c1ccc(OC(C)C)c(CSC(=N)N)c1	0	?	?	0	23µM	0
COC(=O)C(CCSC)NC(=O)c1cn(-c2ccc(OC)cc2)c(=O)c2ccccc12 (centres undefined)	0	0	0	0	0	0
Fc1ccc(-c2n[nH]c(=S)n2Cc2ccccc2)cc1	0	0	0	0	0	0
COc1ccc(CCn2c(C)cc(C(=O)CCl)c2C)cc1OC	?	-100.5	5.17µM	?	6.51µM	8.91µM
COc1ccc(-c2c(C#N)c(N)nc3c2CCCC3)cc1OC	0	0	0	0	0	-
CCN(CC)CCN(Cc1cc2cc3c(cc2[nH]c1=O)OCCO3)C(=O)NC1CCCCC1	0	0	?	0	?	0
O=C(Cn1c(=O)c(C(F)(F)F)nc2ccccc21)Nc1ccc(Br)cc1F	-	-	0	-	0	-
CCCN1C(=O)/C(=C/C=C2\N(CC)c3ccccc3C2(C)C)SC1=S	0	0	13µM	0	?	0
C=CCN(C(=O)CSc1nc2c(sc3ccccc32)c(=O)n1CCN(CC)CC)c1ccccc1	?	-80	16µM	?	18µM	0
Cc1cccc(-c2nc3c4ccccc4nc(N4CCN(c5ccccc5F)CC4)n3n2)c1	-	-	0	-	0	-
Cc1cc(C)nc(S[C@@H]2C[C@@H](C(=O)N3CCCN(C)CC3)N(Cc3cc(F)ccc3F)C2)n1	-	-	0	-	0	-
CN(CCOCCOc1ccc(Cl)cc1Br)Cc1ccccc1	?	-80	?	?	0	0
COc1cc(/C=C2\COC/C(=C\c3ccc(O)c(OC)c3)C2=O)ccc1O	?	-100	3.3µM	?	3.3µM	0
Cc1cccc2sc(NS(C)(=O)=O)nc12	0	0	0	0	0	0
COc1ccc(CCN2CCC(CNC(=O)c3cnn(-c4cccc(Cl)c4)c3C3CCN(C(=O)OC(C)(C)C)CC3)CC2)cc1	-	-	8.2µM	-	8.2µM	-
SMILES	HT1080-NT tox	IL1B secr inh	DT40 TDP1 no CPT	HT1080 IDH1KD tx	DT40 TDP1 CPT	uPA surface inh
Cc1ccc(C)c(Nc2c([N+](=O)[O-])c(=O)oc3ccccc23)c1	0	-58	10µM	0	23µM	0
Cc1ccc(C(=O)C[n+]2cc(-c3ccc(C)cc3)n3c2CCCCC3)cc1	13µM	-96	0.15µM	18µM	0.21µM	0
O=C(NC1CC1(c1ccccc1)c1ccccc1)c1ccccc1 (centres undefined)	0	0	0	0	0	0
COc1ccccc1Cn1c(CNS(=O)(=O)c2cccc([N+](=O)[O-])c2)nc2cccnc21	-	-	16µM	-	21µM	-
CCOC(=O)CSc1nc2ccc(C)cc2cc1C#N	0	0	0	0[9.24 µM]	0	0
O=C1C=CC(=O)N1Cc1ccccc1	2.59µM	-73.0	2.31µM	18.4µM	1.03µM	7.94µM
COCCNC(=O)C1(C)CCCN(Cc2cc3ccccc3o2)C1 (centres undefined)	0	0	?	0	?	-
CC(C)c1ccc(NS(=O)(=O)c2cc(Br)cc3c2N(C(=O)C2CC2)CC3)cc1	-	-	4.6µM	-	8.2µM	-
CC(=O)N1CCc2cc(S(=O)(=O)CCC(=O)NCCc3ccccc3)ccc21	0	0	0	0	0	0
Cc1ccccc1Nc1c(-c2ccc(Cl)s2)nc2cccc(C)n12	-	-	?	-	8.2µM	-
O=C(N1CCCCC1)N1CCN(C(c2ccccc2)c2ccccc2)CC1	0	0	?	0	?	0
CN(C)c1ccc(/C=C/C(=O)c2ccc(O)cc2)cc1	0	-105.6	10.3µM	0	?	0
NNC(=O)c1csc(-c2ncc(C(F)(F)F)cc2Cl)n1	0	0	0	0	0	0
CCOC(=O)c1cc2c(=O)n3cccc(C)c3nc2n(Cc2ccco2)c1=NC(=O)c1cccnc1	0	0	?	0	16µM	0
CCN(CCN(C)C)C(=O)Cn1ncc2c([nH]c3ccc(C)cc32)c1=O	-	-	0	-	0	-
C=CCn1c(O)c(N=NC(=S)Nc2ccc(OC)c(Cl)c2)c2ccccc21	0	0	2.6µM	?	4.6µM	0
CCc1nc(SCC(=O)N2CCc3ccccc32)c2oc3ccccc3c2n1	0	0	0	0	0	0
CCOC(=O)C1=CCN(S(=O)(=O)c2ccccc2Br)C1c1ccc(F)cc1 (centres undefined)	0	0	?	0	?	-
COc1ccc2nc(NC(=O)c3ccccc3-c3ccccc3C(=O)O)sc2c1	0	0	0	0	0	0
COC(=O)c1cc(S(=O)(=O)NCCc2ccc(Cl)cc2)c[nH]1	0	0	11.6µM	0	18.4µM	0
Clc1ccc(OCc2cn3cccnc3n2)c2ncccc12	0	0	0	0	0	0
O=C(c1cc(-c2ccc(F)cc2)on1)N1CCCC1	0	0	0	0	0	0
CCN(CC)c1ccc(/C=N/NC(=O)CC(C)C)cc1	0	0	?	0	0	0
O=[N+]([O-])c1ccc(S(=O)(=O)NCc2nc3cccnc3n2Cc2ccccc2Cl)cc1	-	-	15µM	-	15µM	-

Screening data (PubChem BioAssay)
